This is a sample that favours compounds with a hit; in the whole collection about 11% have one here.
Luciferase inh – Firefly luciferase inhibition profiling of diverse chemical library using quantitative high-throughput screening; AID 1347043, 2019; purified P. pyralis luciferase, luminescence, biochemical; Potency, µM (doses to about 115 µM), usual class: inhibitors; Luciferin 4-monooxygenase (Photinus pyralis), P08659; actives 2.5% (n = 76,000); also: % is scaled to controls: 0 for no effect and ±100 for the full control effect; nearly all actives have a fitted effect of over 65% in size
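Luminescence read by CCD imaging after purified firefly luciferase (10nM final) was added to substrate buffer holding 10uM D-luciferin and 10uM ATP, pH 7.5, pre-dosed with compound.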
HEK293 tox – Cytotoxic Profiling in HEK 293 Cell Line of Diverse Libraries Using Quantitative High-Throughput Screening; HEK 293 viability, ATP luminescence (CellTiter-Glo), 48-72 h; actives 6.6% (n = 94,000); Potency, µM (top dose mostly 115 µM), inactives show top-dose activity change, negative = cytotoxicity, usual class: inhibitors; also: % is scaled to controls: 0 for no effect and ±100 for the full control effect; nearly all actives have a fitted effect of over 60% in size
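Cytotoxicity was scored by loss of ATP-coupled luminescence (CellTiter-Glo) in HEK 293 cells. Compound treatment ran 48 or 72 hr at 37 degree Celsius, 5% CO2, 95% humidity.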
NIH3T3 tox – Cytotoxic Profiling in NIH 3T3 Cell Line of Diverse Libraries Using Quantitative High-Throughput Screening | NIH 3T3 viability, CellTiter-Glo ATP luminescence, 48-72 h | Potency, µM (highest dose often 96.7 µM), for inactives: top-dose activity change, negative = cytotoxicity, hits mostly inhibitors | actives 4.3% (n = 94,000) | AID 1345082, 2018; also: % is scaled to controls: 0 for no effect and ±100 for the full control effect; nearly all actives have a fitted effect of over 55% in size
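ATP-dependent luminescence (CellTiter-Glo) served as the viability signal for NIH 3T3 cells treated with compound for 48 or 72 hr at 37 °C.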
hNpr1 antagonist – Natriuretic polypeptide receptor (hNpr1) antagonism - Primary qHTS; Potency, µM (top dose mostly 46.3 µM), for inactives: at the top dose activity change, negative = inhibition, actives largely listed as inhibitors; HEK293 hNpr1 GloSensor cGMP, ANP-stimulated luminescence; AID 1347048, 2019; Atrial natriuretic peptide receptor 1 (Homo sapiens), P16066; actives 1.6% (n = 76,000); calls by dose curve; also: % is scaled to controls: 0 for no effect and ±100 for the full control effect; nearly all actives have a fitted effect of over 60% in size
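HEK293 cells stably expressing human Npr1 and cGMP GloSensor pGS-40F, loaded 2 h with 2% GloSensor reagent, given compound 30 min at room temperature. Luminescence read before and 20 min after 0.1 nM hNppA.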
NPR1 antag cnf – Natriuretic polypeptide receptor (hNpr1) antagonism - Confirmation; shares compounds with hNpr1 antagonist; HEK293 hNpr1 cGMP GloSensor luminescence, ANP-stimulated; Potency, µM (highest dose often 57.6 µM), inactives show top-dose activity change, negative = inhibition, actives largely listed as inhibitors; actives 76% (n = 1,400); AID 1347044, 2019; calls by dose curve; also: nearly all actives have a fitted effect of over 70% in size
Npr2 selectivity – Natriuretic polypeptide receptor (hNpr2) antagonism - Subtype selectivity assay. Potency, µM (titrated, usually from 57.6 µM), for the others: top-dose activity change, negative = inhibition, most hits filed as inhibitors. actives 67% (n = 1,400). HEK293 hNpr2 GloSensor cGMP luminescence, CNP-stimulated. shares compounds with hNpr1 antagonist. AID 1347046, 2019; calls by dose curve; also: nearly all actives have a fitted effect of over 70% in size
Target sequence (P20594 whole entry, looked up): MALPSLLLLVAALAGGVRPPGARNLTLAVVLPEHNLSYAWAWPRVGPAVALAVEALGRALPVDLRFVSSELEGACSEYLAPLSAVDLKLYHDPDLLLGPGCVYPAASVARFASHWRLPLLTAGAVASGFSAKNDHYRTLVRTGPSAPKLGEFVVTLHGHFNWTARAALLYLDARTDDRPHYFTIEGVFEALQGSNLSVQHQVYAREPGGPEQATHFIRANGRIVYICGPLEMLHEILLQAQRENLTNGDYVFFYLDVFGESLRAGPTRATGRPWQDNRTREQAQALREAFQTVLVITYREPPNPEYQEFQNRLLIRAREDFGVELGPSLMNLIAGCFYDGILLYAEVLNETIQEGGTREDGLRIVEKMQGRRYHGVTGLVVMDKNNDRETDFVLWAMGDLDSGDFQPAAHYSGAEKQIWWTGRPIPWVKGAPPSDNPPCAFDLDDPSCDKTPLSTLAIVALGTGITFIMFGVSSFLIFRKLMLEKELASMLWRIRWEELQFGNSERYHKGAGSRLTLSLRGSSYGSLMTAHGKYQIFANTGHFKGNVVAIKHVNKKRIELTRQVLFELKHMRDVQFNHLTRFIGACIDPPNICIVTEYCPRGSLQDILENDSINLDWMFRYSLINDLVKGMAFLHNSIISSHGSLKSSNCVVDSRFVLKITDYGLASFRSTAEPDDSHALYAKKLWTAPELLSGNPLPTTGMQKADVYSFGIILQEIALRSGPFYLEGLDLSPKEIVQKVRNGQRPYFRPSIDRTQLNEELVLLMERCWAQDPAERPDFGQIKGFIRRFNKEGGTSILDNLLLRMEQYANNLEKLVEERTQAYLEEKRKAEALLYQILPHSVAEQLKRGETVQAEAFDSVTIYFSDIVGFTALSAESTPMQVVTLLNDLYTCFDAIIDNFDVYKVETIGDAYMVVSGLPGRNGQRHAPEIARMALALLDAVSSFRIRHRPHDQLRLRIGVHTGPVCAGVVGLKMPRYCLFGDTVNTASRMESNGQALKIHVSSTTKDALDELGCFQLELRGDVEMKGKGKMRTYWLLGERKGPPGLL
FLuc inh counter – Natriuretic polypeptide receptor (hNpr1) antagonism - Confirmation firefly luciferase (FLuc) inhibition counterscreen. Potency, µM (titrated, usually from 57.6 µM), for the others: at the top dose activity change, negative = inhibition, actives largely listed as inhibitors. actives 0.7% (n = 1,400). shares compounds with hNpr1 antagonist. AID 1347047, 2019. purified FLuc enzyme, luminescence, Km substrate; also: series mostly up to about 58 µM; 0% is about no effect
GloSensor cGMP – Natriuretic polypeptide receptor (hNpr1) antagonism - Counterscreen GloSensor control cell line; shares compounds with hNpr1 antagonist; HEK293 GloSensor cGMP, SNP-stimulated, luminescence; actives 69% (n = 1,400); Potency, µM (top dose mostly 57.6 µM), without a hit: at the top dose activity change, negative = inhibition, most hits filed as inhibitors; calls by dose curve; also: % is scaled to controls: 0 for no effect and ±100 for the full control effect; nearly all actives have a fitted effect of over 70% in size
* hit, by the source's call; i = inactive; ? = inconclusive; nt = no result shown; [ ] = another dose, or the depositor's remark. Unless noted, calls follow the shape of the dose curve; as a rule, active = well fitted curve in the direction sought with a large enough effect; inconclusive = small, poorly fitted or top-dose-only effect, or another doubt; inactive = no such curve, though single readings can be large; an effect the other way counts as inactive or inconclusive. Potency is read from the fitted curve at half-maximal effect.

SMILES | Luciferase inh | HEK293 tox | NIH3T3 tox | hNpr1 antagonist | NPR1 antag cnf | Npr2 selectivity | FLuc inh counter | GloSensor cGMP
OC[C@@H]1CNC[C@H]1C1CCN(Cc2ccc(Br)cc2F)CC1 | i | ? | ? | -8% | nt | nt | nt | nt
C[C@@]1(O)CCN(C(=O)CCc2ccc(F)cc2)C[C@@H]1O | i | -4% | -5% | 6% | nt | nt | nt | nt
COc1ccc(C(=O)Nc2ccc3c(c2)CN(Cc2ccc(F)cc2)C(=O)C(C)O3)c(OC)c1 (stereo not drawn) | i | 32µM* | ? | ? | 24µM* | ? | 2% | 24µM*
CC1=C[C@@H](CNC(=O)c2ccccn2)[C@H](C(C)C)C[C@H]1Cc1nnc(-c2ccncc2)o1 | i | 22µM* | ? | 14µM* | 18µM* | 22µM* | -1%[86.2 µM] | 18µM*
CCNC(=O)N1CCOc2ccc(CCC(=O)Nc3ccc(C)cc3)cc2C1 | i | ? | ? | 11µM* | 15µM* | 19µM* | -15% | 12µM*
COc1ccccc1N1CCN([C@@H]2[C@H](O)[C@H](CO)O[C@@H]2CN(Cc2ccc(F)cc2)Cc2ccc(F)cc2)CC1 | i | 28µM* | 32µM* | ? | ? | 14µM* | 0% | -24%
Cc1cnc(C(=O)NC2C[C@H]3CC[C@@H](C2)N3C(=O)CCCc2ccccc2)cn1 (stereo partly drawn) | i | i | -9% | 4% | nt | nt | nt | nt
CCC1Oc2ccc(NC(=O)Cc3ccc(OC)cc3)cc2CN(Cc2ccc(OC)cc2)C1=O (stereo not drawn) | i | ? | ? | -12% | nt | nt | nt | nt
COc1ccc(-c2noc(CC3CCN(C(=O)CCCc4ccccc4)CC3)n2)cc1 | i | 28µM* | ? | ? | 17µM* | 19µM* | -6% | 19µM*
Cc1c(C(C)NC(=O)c2cc(CC(C)C)nn2C)cnn1-c1ccccc1 (stereo not drawn) | i | -81% | -42% | 0.28µM* | 0.43µM* | 0.48µM* | 0% | 0.43µM*
Cc1cn2nc(C(=O)Nc3ccccc3)cc2c(N(C)Cc2ccccc2)n1 | i | ? | ? | 15% | nt | nt | nt | nt
Cc1ccc(OCC(=O)NC2CCN(c3cc(-c4ccccc4)[nH]n3)CC2)cc1 | i | -18% | -31% | -23% | nt | nt | nt | nt
CC1Oc2ccc(NC(=O)Cc3cccs3)cc2CN(Cc2ccc(Cl)cc2)C1=O (stereo not drawn) | i | ? | 40µM* | 14µM* | 27µM* | 27µM* | 3% | 24µM*
CCN1c2cc(C(=O)Nc3ccc(OC)c(OC)c3)ccc2C(=O)N2CCCCC21 (stereo not drawn) | i | ? | ? | -12% | nt | nt | nt | nt
CC(=O)N1C2CCC1CN(c1ccc(C(F)(F)F)cc1)C2 | nt | -28%[172 µM] | ? | nt | nt | nt | nt | nt
COc1ccc(C2Cn3nnc(C(=O)N4CCN(C(=O)Cc5ccc(F)cc5)CC4)c3CO2)cc1 (stereo not drawn) | i | ? | -10% | 8.9µM* | 14µM* | 15µM* | 0% | 14µM*
Cc1ccc(-c2cn3c(n2)CO[C@@H](CNC(=O)c2ccccc2)C3)cc1 | ? | ? | -9%[138 µM] | 1%[70.6 µM] | nt | nt | nt | nt
O=C1NCCN2CC3(CCN(S(=O)(=O)Cc4ccccc4F)CC3)CC12 (stereo not drawn) | i | i | i | 5% | nt | nt | nt | nt
COC1C(=O)N(c2cccc(F)c2)C12CCN(C(=O)CC1CCN(C(C)=O)CC1)CC2 (stereo not drawn) | i | -22% | -10% | -3% | nt | nt | nt | nt
COc1ncc(CN2CCc3c(n(Cc4cccnc4)n(-c4ccccc4)c3=O)C2)cn1 | i | -22%[172 µM] | ? | -2%[70.6 µM] | nt | nt | nt | nt
O=C(C1CC(=O)N(c2n[nH]c3ccccc23)C1)N1CCC(c2noc3cc(F)ccc23)CC1 (stereo not drawn) | i | 13µM* | 14µM* | ? | 27µM* | ? | -3% | 27µM*
CC1(COc2cccnc2)COc2ccc(C(=O)NCc3cnccn3)cc2N1 (stereo not drawn) | i | ? | -15%[138 µM] | -2%[70.6 µM] | nt | nt | nt | nt
O=C(NCCNC(=O)c1ccc(-c2cncnc2)cc1)c1ccncc1 | nt | -2% | i | nt | nt | nt | nt | nt
COc1ccccc1-c1ccc(C(=O)N2CCC(C(=O)N3CCCC3)CC2)cc1 | nt | ? | -18% | nt | nt | nt | nt | nt
c1cc(-c2ccsc2)n2nc(C3CCC3)nc2n1 | i | ? | ? | -7% | nt | nt | nt | nt
SMILES | Luciferase inh | HEK293 tox | NIH3T3 tox | hNpr1 antagonist | NPR1 antag cnf | Npr2 selectivity | FLuc inh counter | GloSensor cGMP
C[S+](=O)([O-])c1ccc(-c2cc(C(=O)NCCc3ccc(Cl)cc3)nn3cccc23)cc1 | nt | ? | 22µM* | nt | ? | ? | 15µM* | ?
O=C(CC1CCCC1)N1CCC(Cc2nc(-c3ccc(F)cc3)no2)CC1 | i | ? | ? | 2.2µM* | 2.2µM* | 3.1µM* | 3% | 3.1µM*
CN(C)c1ccc(-c2ccnc(N[C@H]3CO[C@H]4[C@@H]3OC[C@H]4OC(=O)NCc3ccccc3)n2)cc1 | i | ? | -20% | -4% | nt | nt | nt | nt
COc1ccc(C2(C(=O)N3CCC[C@H]3c3nc(-c4ccccc4Cl)no3)CC2)cc1 | i | ? | ? | 10µM* | 22µM* | 22µM* | 0% | 24µM*
CC(=O)NC1(C)CCCN(c2ccc(Oc3ccccc3)cc2)C1 (stereo not drawn) | i | ? | ? | 18µM* | 20µM* | 20µM* | ? | 16µM*
O=C(c1ccc(F)cc1)N1CCCC1C(=O)N1CCCC1c1nc2ccncc2[nH]1 (stereo not drawn) | nt | -6% | -9% | nt | nt | nt | nt | nt
